Source: PubChem
HPGD block: qHTS Assay for Inhibitors of HPGD (15-Hydroxyprostaglandin Dehydrogenase); 15-hydroxyprostaglandin dehydrogenase [NAD(+)] (Homo sapiens), P15428; purified HPGD, NADH fluorescence kinetic, PGE2 substrate; Potency, µM, for the others: top-dose activity change, negative = inhibition, usual class: inhibitors; 150,000 tested, 4.3% active; further: potency means the concentration at half of the fitted maximal effect
Target sequence (P15428 whole entry, looked up): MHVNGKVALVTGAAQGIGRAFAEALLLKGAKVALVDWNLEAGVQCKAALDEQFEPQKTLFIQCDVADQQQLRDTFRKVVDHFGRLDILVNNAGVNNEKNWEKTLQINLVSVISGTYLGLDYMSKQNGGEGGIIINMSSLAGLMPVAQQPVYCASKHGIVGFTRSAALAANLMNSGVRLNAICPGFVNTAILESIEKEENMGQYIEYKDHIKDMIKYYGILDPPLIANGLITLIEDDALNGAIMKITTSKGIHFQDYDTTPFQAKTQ
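20 nM HPGD preincubated 15 min at room temperature with compound in 50 mM Tris-HCl pH 8, 0.01% Tween 20. Started with 1 mM NAD+ and 30 uM prostaglandin E2; NADH fluorescence (360/450 nm) read 5 times over 30-s intervals, last minus first.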
Luc counter: Counterscreen for Luciferase (Kinase-Glo TM) Inhibition | 200,000 tested, 0.28% active | Luciferin 4-monooxygenase (Photuris pensylvanica), Q27757 | Kinase-Glo luciferase, ATP luminescence, 8 min | Potency, µM (top dose mostly 38.3 µM), for inactives: top-dose activity change, negative = inhibition, hits mostly inhibitors; active means well fitted inhibition curve with a large enough effect; inconclusive means small, poorly fitted or top-dose-only effect; further: potency means the concentration at half of the fitted maximal effect; nearly all actives have a fitted effect of over 60% in size
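Recombinant Kinase-Glo luciferase, 10 uM ATP (linear range), luciferin; imidazole pH 7.2 / KCl / MgCl2 / Tween / BSA buffer; 8 min RT; luminescence.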
PNC assembly inh: High Content Assay for Compounds that inhibit the Assembly of the Perinucleolar Compartment. PC3M PTB-GFP, PNC prevalence imaging, 16 h; hits give low values. activity change (PNC), negative = inhibition, % at 10 µM. 140,000 tested, 3.1% active;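 active means readout at or below -70, meaning at least 70% loss of cells showing the perinucleolar compartment, a nuclear body marking cancer cells; inconclusive means readout between -30 and a set limit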;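 further: plate controls were DMSO wells for no effect and camptothecin positive control wells for full effect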
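Compounds are pinned in duplicate onto adhered PC3M cells stably expressing GFP-tagged PTB and incubated 16 h at 37 C. Cells are then fixed, nuclei stained with Hoechst, and PNC-positive cells counted.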
ALDH1A1 inh: qHTS Assay for Inhibitors of Aldehyde Dehydrogenase 1 (ALDH1A1); Aldehyde dehydrogenase 1A1 (Homo sapiens), P00352; Purified ALDH1A1, NADH fluorescence, propionaldehyde substrate; Potency, µM (highest dose often 75.3 µM), without a hit: at the top dose activity, negative = inhibition, usual class: inhibitors; 220,000 tested, 7.3% active;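 further: potency means the concentration at half of the fitted maximal effect; plate controls were no enzyme wells and a reference inhibitor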
Target sequence (P00352 whole entry, looked up): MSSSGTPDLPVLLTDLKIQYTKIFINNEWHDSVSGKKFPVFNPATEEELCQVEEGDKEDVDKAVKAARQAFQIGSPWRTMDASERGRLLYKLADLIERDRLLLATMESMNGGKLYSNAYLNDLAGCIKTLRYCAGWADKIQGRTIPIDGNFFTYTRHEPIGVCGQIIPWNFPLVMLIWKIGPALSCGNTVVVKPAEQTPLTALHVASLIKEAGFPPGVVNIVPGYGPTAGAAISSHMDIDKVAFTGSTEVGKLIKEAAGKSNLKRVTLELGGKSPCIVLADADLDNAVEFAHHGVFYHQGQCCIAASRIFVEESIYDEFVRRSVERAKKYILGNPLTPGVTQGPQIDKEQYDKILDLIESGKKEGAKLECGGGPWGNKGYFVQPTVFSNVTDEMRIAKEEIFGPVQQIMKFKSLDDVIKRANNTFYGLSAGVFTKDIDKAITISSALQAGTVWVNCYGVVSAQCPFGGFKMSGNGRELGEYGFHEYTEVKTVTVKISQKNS
Lamin A splicing: qHTS Assay for Modulators of Lamin A Splicing; HeLa LMNA splicing GFP/RFP minigene ratio, 48 h; Potency, µM (titrated, usually from 46.1 µM), inactives show at the top dose ratio change, negative = inhibition, actives largely listed as inhibitors; 200,000 tested, 0.01% active; active means well fitted inhibition curve with a large enough effect in the signal ratio, with a control signal flat, not every such curve was filed as active; inconclusive means small, poorly fitted or top-dose-only effect, or effect the other way, or a change in a side signal; the % refers to the signal ratio; further: potency means the concentration at half of the fitted maximal effect
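Read-out is the ratio of GFP to DsRed2 object intensity, acquired by 488 nm laser-scanning cytometry on HeLa lamin A-EGFP minigene reporter cells. Compound incubation 48 hrs at 37 °C in Opti-MEM with 2% FBS; DMSO 0.5% final.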
* marks the source's active call; other numbers are inactive results; ? = inconclusive; . = no result shown; [ ] = another dose, or the depositor's remark. Sampled rows, rich in hits. Any-hit rate of the full collection: about 10%. Unless noted, the call rests on the fitted dose curve; in most records, active means well fitted inhibition curve with a large enough effect (not every such curve was filed as active); inconclusive means small, poorly fitted or top-dose-only effect, or another doubt; inactive means no such curve, though single readings can be large or run the other way. Unless noted, on the % scale 0 is the no-effect control and ±100 the full control effect.

SMILES | HPGD block | Luc counter | PNC assembly inh | ALDH1A1 inh | Lamin A splicing
CCn1cc(CCC(=O)O)c(C)n1 | . | 0.4% | . | 6.3% | 13.8%[46 µM]
Cc1ccnc(NS(=O)(=O)c2ccc(NS(=O)(=O)c3ccccc3)cc2)n1 | -9.6% | 2.8% | -100.0* | ? | 6.7%
CC(=O)c1ccc(NS(=O)(=O)c2ccc(CC(C)C)cc2)cc1 | ? | 2.8% | ? | 6.31µM* | ?
O=C(CSc1nc2ccccc2c2ccccc12)c1ccccc1 | -19.6% | -2.2%[7.66 µM] | . | -11.7%[13.5 µM] | .
CC1(C)CC(=O)c2sc(NC(=O)C(C)(C)C)nc2C1 | . | 4.7% | . | ? | -9.4%[46 µM]
CN(C)CC#Cc1cncc(C(=O)NNC(=O)Nc2ccc(Cl)cc2)c1 | . | . | . | 25.1µM* | ?
C=CCn1c(SCC(=O)NCCOC)nnc1-c1cc2c(s1)CCC(CC)C2 (stereo not given) | 17.8µM* | 4.4% | -20.3 | ? | ?
CCOC(=O)CCCNC(=O)N1CCc2nc(COc3ccccc3)c3c(c2C1)CO[C@@H](C)C3 | -2.1% | -0.2%[7.66 µM] | . | 1.8%[13.5 µM] | 8.4%[9.22 µM]
O=C(Nc1ccc2nc(SCC(=O)N3CCCc4ccccc43)sc2c1)c1cccc(Cl)c1 | . | . | . | . | -4.7%[46 µM]
CCCS(=O)(=O)N1CCC(C(=O)NC2CCCCC2C)CC1 (stereo not given) | . | . | 15.0 | 10µM* | 3.7%
CCn1nc(C(=O)Nc2nc3ccccc3[nH]2)c2ccccc2c1=O | -9.8% | 0.2% | -89.0* | -10.0% | ?
Cn1cccc1C(=O)N1CCC2(CCN(Cc3ccc(C#N)cc3)CC2)CC1 | -14.5% | -1.4% | . | -4.1% | .
COc1ccc(Cl)cc1NC(=S)NCCc1ccc(S(N)(=O)=O)cc1 | . | . | . | 6.31µM* | .
O=C(Cc1ccccc1)NCC(=O)OCC(=O)c1ccc([N+](=O)[O-])cc1 | -2.2% | 2.1% | ? | 1.41µM* | -1.1%
Cc1ccc(C#N)c(SCc2ccccc2[N+](=O)[O-])n1 | -12.3% | -0.2% | 54.5 | ? | -9.9%
CCN(CC)S(=O)(=O)c1ccc(F)c(C(=O)NCCCN2CCOCC2)c1 | -14.4% | -6.7% | -116.6* | -0.9% | 10.7%
CC(=O)N1CCN(C)CC1 | -11.8% | -0.4% | . | -6.8% | .
Cc1ccc(C)o1 | -7.1% | . | . | -5.4% | .
Cc1occc1C(=O)N/N=C/C=C\c1ccccc1[N+](=O)[O-] | . | 0.7% | . | ? | ?
CCOCC(=O)Nc1ccc(OCc2ccccc2)cc1 | . | -17.6% | . | ? | .
COc1ccccc1Cn1ccn(CC(=O)Nc2c(C)cc(C)cc2C)c(=O)c1=O | . | . | . | . | 5.8%[46 µM]
CCOC(=O)C1CCN(C(=O)CSc2n[nH]c(-c3ccccc3Cl)n2)CC1 | . | . | . | . | 6.1%[46 µM]
N#C/C(=C(/O)CN1CCOCC1)c1nc(-c2ccccc2)cs1 | -11.1% | -1.9% | 27.8 | 1.0% | 1.8%
N#Cc1cnc(Nc2nc3ccccc3o2)nc1-c1ccccc1 | -24.8% | 0.4% | -17.8 | ? | -7.9%
C/C(CCN1CCc2nc(-c3ccccc3)c(-c3ccccc3)cc2C1)=N\O[C@@H](C)CN1CCCCc2nc(C)c(C)cc21 | . | . | . | -11.0%[13.5 µM] | .
SMILES | HPGD block | Luc counter | PNC assembly inh | ALDH1A1 inh | Lamin A splicing
c1coc(C2Nc3cccc4cccc(c34)N2)c1 | ? | -7.7% | -29.2 | 25.1µM* | 19.3%
O=S(=O)(NCCc1ccccc1)c1cccc2cccnc12 | . | -1.5% | . | 3.5% | 14.6%[46 µM]
Cc1ccc(N2CSC3=C(C#N)C(c4cccs4)CC(=O)N3C2)cc1 (stereo not given) | 7.94µM* | 0.7% | ? | 8.91µM* | -0.8%
COc1cccc(/C=N/NC(=O)C(=O)N2CCCC2)c1O | ? | ? | -15.9 | 0.6% | -11.9%
C=CCN(CC=C)S(=O)(=O)c1ccc(NC(=O)COc2ccccc2OC)cc1 | -3.2% | -1.3% | -87.6* | 10.3% | 2.1%
CC1CN(c2ccccc2)C(=O)CS1 (stereo not given) | 15.8µM* | 3.0% | 40.9 | 15µM* | 11.7%
Cc1nn(C(=O)c2ccco2)c(C)c1Br | -6.0% | 0.7% | ? | ? | -3.4%
O=C(CSc1nnnn1C1CCCC1)Nc1ccc2c(c1)OCO2 | -1.2% | 0.1% | ? | 11.2µM* | 7.2%
COc1ccccc1-c1ccc(NC2CCCCC2)nn1 | 7.08µM* | -3.1% | 108.3 | -5.3% | -15.5%
O=C(CSc1cccc[n+]1[O-])Nc1cc2c(cc1Cl)C(=O)c1ccccc1C2=O | -19.1% | 10.0% | 18.9 | 8.91µM* | -0.3%
CCCCc1nn2c(=O)cc(COC(=O)c3cccc(NC(=O)c4cccc(Cl)c4)c3)nc2s1 | . | . | . | . | 5.0%[46 µM]
Cc1ccc(S(=O)(=O)N2C(=O)C(c3ccccc3)SC2=Nc2ccccc2)cc1 (stereo not given) | 10µM* | -1.3% | 22.3 | 8.91µM* | 3.5%
O=C(NCc1ccco1)c1ccc(N2CCOCC2)c([N+](=O)[O-])c1 | . | 1.7% | . | ? | 7.7%[46 µM]
CCN1CCN(C(=S)NC(C)c2ccccc2)CC1 (stereo not given) | -11.6% | -1.8% | 66.5 | 18.9µM* | -11.9%
Nc1ncnc2c1[nH]c(=O)n2C1CC(O)C(CO)O1 (stereo not given) | -1.9% | -2.2% | . | 0.3% | -5.7%
Cc1ccc(-c2ccc(=O)n(CC(=O)NCCc3ccccc3)n2)cc1 | . | . | . | . | -23.5%[46 µM]
CSC(N)=NCCCC(N)C(=O)O (stereo not given) | 0.4% | -2.8% | . | 9.6% | 7.9%
CC(=O)Nc1cccc(NC(=O)Cc2nc(-c3ccccc3)sc2-c2ccc(C)cc2)c1 | -14.2% | -1.3% | 6.5 | 0.4% | -13.4%
CN1CCc2c(OCC(=O)N3CCCc4ccccc43)cccc2C1=O | . | 0.6% | . | ? | -25.3%[46 µM]
Cc1ccc(OCC(=O)NCc2cccs2)cc1 | 22.4µM* | -4.2% | ? | -6.0% | -4.5%
COc1ccc(S(=O)(=O)NCc2ccc(C(=O)N3CCc4ccccc4C3)cc2)cc1 | 2.82µM* | 0.5% | ? | 3.2% | ?
Cc1c(C(=S)NC(=O)C2CC2)c(=O)n(-c2ccccc2)n1C | . | -0.9% | . | 17.8µM* | 10.6%[46 µM]
CCOC(=O)C1(CC2CCCCO2)CCN(S(=O)(=O)c2cccc(F)c2)CC1 (stereo not given) | . | 3.8% | . | 25.1µM* | 0.9%[46 µM]
COC1C=CC23c4cc5c(cc4CN(CC2O)C3C1)OCO5 (stereo not given) | -6.1% | -5.7% | . | 0.3% | .
